Source: PubChem
Rows were chosen to be rich in hits. Some 13% of all compounds tested hit in one or more screens of this group.
Pf growth 48h: Primary qHTS for delayed death inhibitors of the malarial parasite plastid, 48 hour incubation; P. falciparum luciferase growth in erythrocytes, 48 h; Potency, µM (titrated, usually from 28.7 µM), inactives show at the highest dose activity change, negative = inhibition, actives largely listed as inhibitors; 310,000 tested, 5.9% active; note: potency is the fitted concentration of half-maximal effect
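A one-generation exposure of luciferase-tagged malaria parasites in RPMI 1640/Albumax erythrocyte culture, 37 C and 5% CO2. Inhibition is inferred from decreased luminescence after adding detection reagent.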
HCV inhibitor: qHTS Assay for Inhibitors of Hepatitis C Virus (HCV); Huh7.5.1 HCVcc-Cre infection, luciferase reporter, 44 h; Potency, µM (titrated, usually from 41.8 µM), inactives show at the highest dose activity change, negative = inhibition, usual class: inhibitors; 340,000 tested, 3.4% active; note: potency is the fitted concentration of half-maximal effect
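Infectious HCVcc-Cre (~0.5 moi) was added to cells just after compound, with cells seeded 4 h earlier at 1,000 per well. Luciferase activity after 44 h culture reported infection; substrate was incubated 15 min at room temperature before reading.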
HCMV inh: qHTS Assay for inhibitors of the human cytomegalovirus (HCMV). HFF cells, HCMV-luciferase reporter, 72 h; hits give low values. activity change, negative = inhibition, % at 57.5 µM. 410,000 tested, 4.5% active; in the data active = activity change below about -60%; inconclusive = no clear call, values can overlap the other calls; inactive = above about -39%
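Compounds were evaluated in HFFs infected with an HCMV luciferase reporter virus (MOI 1 PFU/cell). Luciferase in lysates collected 72 h post infection served as the replication measure.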
Pf growth 96h: Primary qHTS for delayed death inhibitors of the malarial parasite plastid, 96 hour incubation | Potency, µM (series often up to 28.7 µM), without a hit: at the top dose activity change, negative = inhibition, most hits filed as inhibitors | P. falciparum luciferase reporter growth, 96 h | 320,000 tested, 6.9% active; note: potency is the fitted concentration of half-maximal effect
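Compounds incubated with erythrocytes infected by luciferase-expressing P. falciparum (2% hematocrit, 0.05% parasitemia final) for 96 hours, 37 C in 5% CO2. Growth inhibition scored as decreased luciferase luminescence.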
Active calls of the source: *; [ ] = another dose, or the depositor's remark. Unless noted, calls come from the whole dose curve; as a rule, active = well fitted inhibition curve with a large enough effect; inconclusive = small, poorly fitted or top-dose-only effect, or another doubt; inactive = no such curve, though single readings can be large or run the other way. % is set by controls: 0 for no effect and ±100 for the full control effect.

What do the screens show for `Cc1ccc2nc(N(Cc3cccnc3)C(=O)CCOc3ccccc3)sc2c1`?
HCMV inh: -3

Results for Cc1nc2ccccn2c1C(=O)N/N=C/c1ccc([N+](=O)[O-])o1 ?
Pf growth 48h: inconclusive; HCV inhibitor: inconclusive; HCMV inh: -74*; Pf growth 96h: 2.1µM*

Results for CCOC(=O)N1CCN(Cc2nc(C3CC3)no2)CC1 ?
Pf growth 48h: 65%; HCV inhibitor: 5%; HCMV inh: 79; Pf growth 96h: 15%

What do the screens show for `O=C1CC(c2ccc(O)c(O)c2)Oc2c1ccc(O)c2O` (centres undefined)?
Pf growth 48h: inconclusive; HCV inhibitor: -3%; HCMV inh: 60; Pf growth 96h: 2.1µM*

Results for Cc1ccc(N2CC(C(=O)NC3CC3)CC2=O)cc1Cl (centres undefined) ?
Pf growth 48h: 23%; HCV inhibitor: -4%; HCMV inh: 1; Pf growth 96h: 9%

How did Cc1nc2cc(C(F)(F)F)ccc2n1C1CCN(Cc2nnnn2CCc2ccccc2)CC1 do in these assays?
Pf growth 48h: 13µM*; HCV inhibitor: -13%; HCMV inh: -35; Pf growth 96h: -1%

What do the screens show for `COc1ccc(S(=O)(=O)N2CCCCC2)cc1NCC(=O)Nc1ccc(C)cc1`?
Pf growth 48h: -4%; HCV inhibitor: inconclusive; HCMV inh: 1; Pf growth 96h: -29%

Results for CCOC(=O)c1c(N)sc(C(O)(C(F)(F)F)C(F)(F)F)c1-c1ccc(OC)cc1OC ?
Pf growth 48h: 12µM*; HCV inhibitor: inconclusive; HCMV inh: -19; Pf growth 96h: inconclusive

What do the screens show for `COc1ccc(Nc2nnc(SCC(=O)/C=C3/N(C)c4ccccc4C3(C)C)s2)cc1`?
Pf growth 48h: 9.3µM*; HCV inhibitor: inconclusive; HCMV inh: -74*; Pf growth 96h: 7.4µM*

What do the screens show for `O=C(Nc1cccc(C(=O)O)c1)/C(=C/c1ccc([N+](=O)[O-])cc1)NC(=O)c1ccccc1`?
Pf growth 48h: 24%; HCV inhibitor: 12%; HCMV inh: 24; Pf growth 96h: 21%

Results for CCOC(=O)c1c(C)[nH]c(C)c1S(=O)(=O)N(C)CC(=O)Nc1ccc(CC)cc1 ?
HCMV inh: -12

What do the screens show for `O=C(Nc1ccccc1C(=O)Nc1ccccc1C(=O)NCc1ccco1)c1ccco1`?
Pf growth 48h: 8.3µM*; HCV inhibitor: -20%; HCMV inh: -19

Results for O=C(Nn1c(Cc2ccccc2)nc2ccccc2c1=O)c1c(O)c2cccc3c2n(c1=O)CCC3 ?
Pf growth 48h: 27%; HCV inhibitor: -10%; HCMV inh: -66*; Pf growth 96h: -4%

How did COc1ccccc1-c1ccc(SCc2ccc([N+](=O)[O-])cc2)nn1 do in these assays?
Pf growth 48h: inconclusive; HCV inhibitor: inconclusive; HCMV inh: -68*; Pf growth 96h: inconclusive

What do the screens show for `COc1ccc(Cn2c(=O)c3cccnc3n(CC(=O)Nc3c(C)cc(C)cc3C)c2=O)cc1`?
HCMV inh: 15

Results for COc1cccc(C(=O)c2cn(CC(=O)Nc3cccc(C)c3C)c3nc(C)ccc3c2=O)c1 ?
HCMV inh: -5

Results for Cc1c(Cl)cccc1NC(=O)CCC(=O)N/N=C/c1ccc[nH]1 ?
Pf growth 48h: 10%; HCV inhibitor: 1µM*; HCMV inh: -100*; Pf growth 96h: inconclusive

Results for C[C@@H]1COC(=O)[C@H](NC(=O)OCC2c3ccccc3-c3ccccc32)C/C=C\C[C@@H](CC(=O)N[C@H](CO)Cc2ccccc2)C(=O)N1 ?
HCV inhibitor: inconclusive; HCMV inh: -23

Results for O=C(Nc1cccc(Br)c1)c1ccc(Cl)c(S(=O)(=O)N2CCOCC2)c1 ?
Pf growth 48h: 6.6µM*; HCV inhibitor: 4µM*; HCMV inh: -98*; Pf growth 96h: -3%

What do the screens show for `O=C(Nc1ccccc1)C1CCN(S(=O)(=O)c2ccc3c(c2)OCCO3)CC1`?
Pf growth 48h: inconclusive; HCV inhibitor: inconclusive; HCMV inh: -22; Pf growth 96h: inconclusive

What do the screens show for `CCOc1ccc(N2CC(NC(=O)/C=C\c3ccc4c(c3)OCO4)CC2=O)cc1` (centres undefined)?
HCMV inh: 18

Results for CCS(=O)(=O)N1CCC(C(=O)NCc2ccccc2OC)CC1 ?
Pf growth 48h: -9%; HCV inhibitor: 13%; HCMV inh: 55; Pf growth 96h: -15%

Results for Cc1ccc(CNC(=O)CC2Oc3ccccc3NC2=O)cc1 (centres undefined) ?
HCMV inh: -2

What do the screens show for `COc1cccc(OCc2ccc(Cn3nc(NC(=O)NCCc4ccc(OC)c(OC)c4)c4ccccc43)cc2)c1`?
HCMV inh: 95

What do the screens show for `COc1cc(C2c3c(c(C)c(C)oc3=O)Oc3c(C)c(C)oc(=O)c32)ccc1OS(=O)(=O)c1ccc(C)cc1`?
Pf growth 48h: 5.9µM*; HCV inhibitor: inconclusive; HCMV inh: 7; Pf growth 96h: 4.7µM*

What do the screens show for `O=C1CC(c2nc3ccccc3n2CCCOc2ccccc2)CN1c1ccc(F)cc1` (centres undefined)?
HCMV inh: -25

How did Cc1nn(C(C)C(=O)NC2CCCCC2)c(=O)c2c1sc1ccccc12 (centres undefined) do in these assays?
HCMV inh: -18

What do the screens show for `COc1ccc(NC(=O)CN(C)CC(=O)c2c(C)[nH]c3ccccc23)cc1`?
Pf growth 48h: inconclusive; HCV inhibitor: -4%; HCMV inh: 35; Pf growth 96h: 12µM*

Results for O=[N+]([O-])c1ccc(-n2nnnc2-c2ccccc2)c([N+](=O)[O-])c1 ?
Pf growth 48h: 0%; HCV inhibitor: 35µM*; HCMV inh: -98*; Pf growth 96h: inconclusive

How did Cc1nc(-c2ccc(NC(=O)CC(C)C)cc2)cs1 do in these assays?
Pf growth 48h: 152%; HCV inhibitor: -21%; HCMV inh: -76*; Pf growth 96h: 63%

How did COc1ccc(N2CCN(c3c(S(=O)(=O)c4ccccc4)cnc4ccc(OC)cc34)CC2)cc1 do in these assays?
Pf growth 48h: 8.3µM*; HCV inhibitor: 11µM*; HCMV inh: inconclusive; Pf growth 96h: 4.1µM*

Results for CCOC(=O)c1ccc(NC(=O)CN2C(=O)c3cccnc3Oc3ccc(Cl)cc32)cc1 ?
HCMV inh: 0

How did COc1cc(NC(=O)N2CCC(CN3CCOCC3)CC2)cc(OC)c1OC do in these assays?
HCMV inh: 21

How did O=[N+]([O-])c1ccc(C[n+]2cc(-c3ccccc3)n3c2CCCCC3)cc1 do in these assays?
Pf growth 48h: 5.2µM*; HCV inhibitor: 6%; HCMV inh: -11; Pf growth 96h: -84%
